Results from PubChem BioAssay (EPA / NIEHS).
Inconclusive results are not listed. Calls of active or inactive are those of the source. How the source made its calls: active means hit-call score of the fitted dose curve at least 0.9, where 1 is the maximum; inconclusive means response in the unintended direction; inactive means score below 0.9.

Each compound was assayed against human Thyroid Receptor alpha (THRa1), THRA (gene 7067) (UniProt P10827) (assay: ATG_THRa1_TRANS: Attagene TRANS-FACTORIAL HepG2 Assay for human Thyroid Receptor alpha (THRa1) (AID 2283014)).
human Thyroid Receptor alpha (THRa1), THRA (gene 7067), sequence (P10827 whole entry, looked up): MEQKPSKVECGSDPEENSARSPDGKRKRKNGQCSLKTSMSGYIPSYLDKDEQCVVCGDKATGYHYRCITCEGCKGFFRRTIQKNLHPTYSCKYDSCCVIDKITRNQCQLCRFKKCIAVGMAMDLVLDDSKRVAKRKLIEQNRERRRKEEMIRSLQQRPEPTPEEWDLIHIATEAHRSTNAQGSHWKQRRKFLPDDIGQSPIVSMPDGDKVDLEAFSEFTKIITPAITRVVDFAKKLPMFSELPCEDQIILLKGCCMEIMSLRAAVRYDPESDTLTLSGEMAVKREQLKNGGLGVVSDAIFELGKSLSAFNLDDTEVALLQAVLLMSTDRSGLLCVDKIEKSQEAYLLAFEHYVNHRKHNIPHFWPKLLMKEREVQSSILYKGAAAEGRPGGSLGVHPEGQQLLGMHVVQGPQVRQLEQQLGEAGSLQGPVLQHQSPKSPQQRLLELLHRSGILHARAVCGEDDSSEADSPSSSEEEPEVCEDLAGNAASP
Method: ATG_TRANS is a cell-based, multiplexed-readout assay that uses HepG2, a human liver cell line, with measurements taken at 24 hours after chemical dosing in a 24-well plate.ATG_THRa1_TRANS is one of 30 assay component(s) measured or calculated from the ATG_TRANS assay. It is designed to make measurements of mRNA induction, a form of inducible reporter, as detected with fluorescence intensity signals by Reverse transcription polymerase chain reaction (RT-PCR) and Capillary electrophoresis technology.Data from the assay component ATG_THRa1_TRANS was analyzed into 1 assay endpoint. This assay endpoint, ATG_THRa1_TRANS, was analyzed in the positive analysis fitting direction relative to DMSO as the negative control and baseline of activity. Using a type of inducible reporter, measures of mRNA for gain-of-signal activity can be used to understand the reporter gene at the transcription factor-level as they relate to the gene THRA. Furthermore, this assay endpoint can be referred to as a primary readout, because this assay has produced multiple assay endpoints where this one serves a reporter gene function. To generalize the intended target to other relatable targets, this assay endpoint is annotated to the nuclear receptor intended target family, where the subfamily is non-steroidal.
Human liver HepG2 cells are transiently transfected with multiple reporter transcription units (MRTUs) in 6-well plates using FuGene 6 reagent (Roche; 3 ml FuGene/1 mg DNA). The MRTU constructs are regulated by a cis-regulating element (promoter). […] A major difference between the CIS and TRANS system is that in CIS activities of endogenous TFs are measured, whereas the TRANS assay evaluates changes in activities of exogenous, chimeric NR-Gal4 proteins. […] At the end of 24 hour incubation, total RNA was isolated using TriZol reagent (Invitrogen). The isolated RNA is then reverse-transcribed using oligo(dT) primer and Mo-MLV reverse transcriptase (Invitrogen) with DNAse I (Ambion) treatment for 30 min. The one-tenth of the produced cDNA was amplified by PCR using Taq DNA polymerase (Invitrogen) and two reporter sequence-specific primers. The PCR products were fluorescently labeled by primer extension with 6-arboxyfluorescein (6-FAM) 5'-labeled reporter sequence-specific primer (2 min at 95 C, 20 s at 68 C and 10 min at 72 C) and these products were digested with 5U of HpaI (New England Biolabs) for 2h at 37 C. The fragments were purified using Qiaquick PCR columns (Qiagen), analyzed on an ABI 3130xL genetic analyzer (Applied Biosystems) with peak positions identified by using a set of X-rhodamine (ROX)-labeled MapMarker1000 molecular weight standards (BioVentures). The raw capillary electrophoresis data was processed using Attagraph software (Attagene).
For O=S(=O)(O)c1ccc(N=Nc2c(O)ccc3cc(S(=O)(=O)O)ccc23)cc1, the outcome was “inactive”. In the case of OCCC(F)(F)C(F)(F)C(F)(F)C(F)(F)F, the outcome is reported as “inactive”. With O=C(O)[C@H](O)[C@@H](O)C(=O)O the outcome was “inactive”. In the case of CCc1cccc(CC)c1N, the outcome is reported as “inactive”. CC[C@H](C)C(=O)O[C@H]1C[C@H](O)C=C2C=C[C@H](C)[C@H](CC[C@@H](O)C[C@@H](O)CC(=O)O)[C@H]21 was tested, and the outcome was “inactive”. For O=S1(=O)CCCO1, the outcome was “inactive”. CCn1nc(C)c2c1C(=O)NCC(c1ccc(O)cc1)=N2 was tested, and the outcome was “inactive”. For C[Si](C)(C)C(F)(F)C(F)(F)C(F)(F)F, the outcome was “inactive”. C[C@]12C=CC(=O)C=C1CC[C@H]1[C@@H]3C[C@@H](O)[C@](O)(C(=O)CO)[C@@]3(C)C[C@H](O)[C@@]12F was tested, and the outcome was “inactive”. With NNC(=O)c1ccncc1 the outcome was “inactive”. In the case of O=C(N[C@H](CO)[C@H](O)c1ccc([N+](=O)[O-])cc1)C(Cl)Cl, the outcome is reported as “inactive”. CCCCCOC(C)=O was tested, and the outcome was “inactive”. COc1cc2c(c(OC)c1OC)-c1ccc(OC)c(=O)cc1[C@@H](NC(C)=O)CC2 was tested, and the outcome was “inactive”. With CC(=O)c1ccccc1 the outcome was “inactive”. OCc1ccccc1 was tested, and the outcome was “inactive”. With O=C1CN(N=Cc2ccc([N+](=O)[O-])o2)C(=O)N1 the outcome was “inactive”. With C=CCc1cc(S(=O)(=O)c2ccc(O)c(CC=C)c2)ccc1O the outcome was “inactive”. Cc1cccc(O)c1C was tested, and the outcome was “inactive”. In the case of O=C(O)CO, the outcome is reported as “inactive”. With CCCCCCCCCCCCCCCCOS(=O)(=O)O the outcome was “inactive”. In the case of Cc1ncc([C@@H](CCCCCCc2ccc3c(n2)NCCC3)CC(=O)O)cn1, the outcome is reported as “inactive”. C[C@@H](Oc1ccc(CNC(=O)c2cccnc2Oc2ccc3c(c2)OCO3)c(F)c1)C(=O)O was tested, and the outcome was “inactive”. CCc1ccc(O)c(C(C)(C)C)c1 was tested, and the outcome was “inactive”. In the case of NCC(F)(F)C(F)(F)C(F)(F)C(F)(F)F, the outcome is reported as “inactive”. With CCCCCCCC/C=C\CCCCCCCC(=O)OC[C@@H](O)[C@H]1OC[C@H](O)[C@H]1O the outcome was “inactive”. In the case of S=P(N1CC1)(N1CC1)N1CC1, the outcome is reported as “inactive”. For CCCc1ccccc1, the outcome was “inactive”. For O=S(=O)(O)CCC(F)(F)C(F)(F)C(F)(F)C(F)(F)C(F)(F)C(F)(F)F, the outcome was “inactive”. For NC(=O)N1c2ccccc2C=Cc2ccccc21, the outcome was “inactive”. In the case of Cc1nc(-c2ccccn2)ncc1C(=O)Nn1cc(C)c2cc(F)ccc21, the outcome is reported as “inactive”. In the case of CNC(C)=O, the outcome is reported as “inactive”. With c1ccc(C(O[C@@H]2CCCN(CCc3ccc4c(c3)OCO4)C2)c2ccccc2)cc1 the outcome was “inactive”. With CCCCCCCCCCCCCCO the outcome was “inactive”. FC(F)=C(F)C(F)(F)C(F)(F)C(F)(F)C(F)(F)C(F)(F)C(F)(F)F was tested, and the outcome was “inactive”. c1ccc2cc3ccccc3cc2c1 was tested, and the outcome was “inactive”. OC(Cn1cncn1)(Cn1cncn1)c1ccc(F)cc1F was tested, and the outcome was “inactive”. CC(C)C(=O)Nc1ccc([N+](=O)[O-])c(C(F)(F)F)c1 was tested, and the AC50 was 100 µM (active). For Cc1nccn1-c1ccc(Sc2cccc(C3(C(N)=O)CCOCC3)c2)cc1, the outcome was “inactive”. OCc1c[nH]c2ccccc12 was tested, and the outcome was “inactive”. CC(C)CCCCCCOC(=O)C1CCCCC1C(=O)OCCCCCCC(C)C (stereo not given) was tested, and the outcome was “inactive”.
